Values joined by “and” are separate entries in the source; they are usually repeats but may differ in a detail not shown here. Identical values can stand only once. About 83,000 compounds went through this panel and 20% of them were active in at least one assay; those are over-represented in the sample as a whole.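 Assay: single dose, 48 h. Readout: percent growth (0 = no net growth; negative = cell death). Active: <10.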 Values without a mark were called inactive. Active and inactive are the calls of the source.
system: HL-60(TB) leukemia; assay: NCI-60 one-dose screen, 48 h (100 = growth as untreated, 0 = no growth, -100 = all killed); settings: 10 µM unless noted

SMILES | growth
COc1ccc(C(=O)c2nc3ccccc3n2CC(=O)c2ccc(Cl)cc2)cc1 | -13.2% (active)
CN(C)CCCC1(c2ccc(F)cc2)OCc2cc(-c3cncc4ccccc34)ccc21 (centres undefined) | 10.7%
CCNC(=O)Nc1ccc(-c2nc3c(c(N4CCOC[C@@H]4C)n2)CCN(C2COC2)C3)cc1 | 82.6% and 44.4%
C=C[C@]1(C)C=C2C(=O)[C@@]3(O)OC(=O)[C@@]4(CCCC(C)(C)[C@H]34)[C@@]2(O)CC1 | -25% (active)
COc1cc(C2CC(=O)c3c(C)nn(-c4nc5ccccc5[nH]4)c3C2)cc(OC)c1OC (centres undefined) | 132%
CC(=O)Nc1ccc(S(N)(=O)=O)cc1 | 101%
COP(=O)(OC)C(C)(C)CC(=O)CC(C#N)(C#N)C(C#N)C#N | 103%
COc1cc(NCCCCC(C)N)c2nccc(C)c2c1 (centres undefined) | 96.7%
CCCC1=NNC(=O)C1 | 95.6%
Nc1ccc(N=Nc2ccc(S(=O)(=O)O)cc2)cc1S(=O)(=O)O | 98.5% and 146%
NCCSC(c1ccccc1)(c1ccccc1)c1ccccc1 | -17.3% (active)
CCNc1ncnc2[nH]ncc12 | 95.7%
CCN(CC)S(=O)(=O)c1cccc(-c2ccc3c(NC(=O)C4CC4)n[nH]c3c2)c1 | 10.3% [6.25 µM]
C=C(CNCCc1ccc(O)cc1)[C@@H]1CC[C@]2(CO)CC[C@]3(C)[C@H](CC[C@@H]4[C@@]5(C)CCC(NCCO)C(C)(C)[C@@H]5CC[C@]43C)[C@@H]12 (some centres undefined) | -46.4% (active)
